Reference: PubChem BioAssay (EPA / NIEHS)
“And” between values parts separate entries of the source, which are not always exact repeats. Equal values may be shown once. Records with an inconclusive call do not appear. The source made the active and inactive calls. The calls were made as follows, unless noted: active = hit-call score of the fitted dose curve at least 0.9, where 1 is the maximum; inactive = score below 0.9.

Experiments:
[1] = target: Estrogen-related receptor gamma (Homo sapiens) (UniProt P62508); assay: ATG_ERRg_TRANS: Attagene TRANS-FACTORIAL HepG2 Assay for human Estrogen-Related Receptor gamma (ERRg) (AID 2282977; active = hit-call score of the fitted dose curve at least 0.9, where 1 is the maximum;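 also: hits increase reporter signal over DMSO so potencies reflect activators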); settings: HepG2 Attagene TRANS reporter, ERRg transactivation
Summary of the method: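 Transfect HepG2 with multiple GAL4-UAS reporter transcription units; dose chemicals 24 h; isolate RNA, reverse-transcribe with oligo(dT), PCR-amplify, label with 6-FAM, digest with HpaI; size fragments by capillary electrophoresis. DMSO serves as negative control.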

[2] = target: Bile acid receptor (Homo sapiens) (UniProt Q96RI1); assay: ATG_FXR_TRANS: Attagene TRANS-FACTORIAL HepG2 Assay for Farnesoid X Receptor (FXR) (AID 2282979; active = hit-call score of the fitted dose curve at least 0.9, where 1 is the maximum;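 also: hits raise reporter mRNA above DMSO so AC50 marks FXR activation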); settings: HepG2 Attagene TRANS FXR-GAL4 reporter transcription
Summary of the method: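 HepG2 cells were transiently transfected with GAL4-UAS reporters driven by chimeric NR-Gal4 proteins and dosed for 24 h. Reporter mRNA was quantified by RT-PCR, fluorescent labelling, HpaI digestion and capillary electrophoresis, with gain of signal scored versus DMSO.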

[3] = target: Oxysterols receptor LXR-alpha (Homo sapiens) (UniProt Q13133); assay: ATG_LXRa_TRANS: Attagene TRANS-FACTORIAL HepG2 Assay for human Liver X Receptor alpha (LXRa) (AID 2282980; active = hit-call score of the fitted dose curve at least 0.9, where 1 is the maximum); settings: HepG2 Attagene TRANS reporter, LXRa transactivation
Summary of the method: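 HepG2 cells transiently transfected with GAL4-UAS reporter units for chimeric NR-Gal4 proteins, exposed to chemicals for 24 h. Reporter mRNA quantified by RT-PCR and capillary electrophoresis; gain of signal fitted relative to DMSO.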

[4] = target: Oxysterols receptor LXR-beta (Homo sapiens) (UniProt P55055); assay: ATG_LXRb_TRANS: Attagene TRANS-FACTORIAL HepG2 Assay for human Liver X Receptor beta (LXRb) (AID 2282981; active = hit-call score of the fitted dose curve at least 0.9, where 1 is the maximum); settings: HepG2 Attagene TRANS GAL4-LXRb reporter, mRNA
Summary of the method: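 HepG2 cells transiently transfected with GAL4-UAS reporter units for chimeric NR-Gal4 proteins, dosed for 24 h. Reporter transcripts measured by RT-PCR and capillary electrophoresis; gain-of-signal fitting relative to DMSO.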

[5] = ATG_M_32_TRANS: Attagene TRANS-FACTORIAL HepG2 Assay for M32 Transcription Factor (Internal Marker) (AID 2282984; active = hit-call score of the fitted dose curve at least 0.9, where 1 is the maximum;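 also: transcript level of a background control reporter unit measured by RT-PCR and capillary electrophoresis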); settings: HepG2 Attagene TRANS M32 internal marker reporter
Summary of the method: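 HepG2 cells transiently transfected with GAL4-UAS reporter units, dosed for 24 hours. Reporter mRNA quantified by RT-PCR, 6-FAM labelling, HpaI digestion and capillary electrophoresis; internal-marker signal fitted upward relative to DMSO.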

[6] = target: Transcriptional activator Myb (Homo sapiens) (UniProt P10242); assay: ATG_Myb_CIS: Attagene CIS-FACTORIAL HepG2 Assay for human Myeloblastosis (Myb) Proto-Oncogene Transcription Factor (AID 2282986); settings: HepG2 Attagene CIS-FACTORIAL Myb reporter transcription; actives raise or lower the signal
Summary of the method: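 Fluorescence signals from capillary electrophoresis of RT-PCR-amplified reporter cDNA give the read-out. Cells: HepG2 transfected with multiple cis-regulated reporter units. Exposure lasts 24 hours; DMSO defines baseline for gain or loss of signal.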

[7] = target: Nuclear respiratory factor 1 (Homo sapiens) (UniProt Q16656); assay: ATG_NRF1_CIS: Attagene CIS-FACTORIAL HepG2 Assay for human Nuclear Respiratory Factor 1 (NRF1) Orphan Gene (AID 2282987); settings: HepG2 NRF1 cis-element reporter, Attagene multiplex; actives raise or lower the signal
Summary of the method: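 Transcriptional reporter readout, one component of a 52-endpoint multiplexed HepG2 panel. Exposure 24 h; mRNA detected via RT-PCR and fluorescent capillary electrophoresis; fitting in both directions against DMSO.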

[8] = ATG_NFI_CIS: Attagene CIS-FACTORIAL HepG2 Assay for human Nuclear Factor I (NFI) (AID 2282989); settings: HepG2 cis-regulatory reporter, NFI response element transcription; actives raise or lower the signal
Summary of the method: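 After transient transfection of HepG2 with cis-promoter reporter constructs and 24 h dosing, RNA is reverse-transcribed, amplified, 6-FAM end-labelled and HpaI-digested before capillary analysis. Bidirectional curve fitting against DMSO.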

[9] = ATG_NF_kB_CIS: Attagene CIS-FACTORIAL HepG2 Assay for human Nuclear Factor Kappa B (NF-kB) (AID 2282991); settings: HepG2 Attagene cis-factorial NF-kB reporter mRNA; actives raise or lower the signal
Summary of the method: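 HepG2, transient multi-reporter transfection, cis promoter elements (endogenous TFs). 24 h exposure. Total RNA → RT → PCR → 6-FAM label → HpaI → CE. Gain/loss vs DMSO.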

[10] = ATG_NRF2_ARE_CIS: Attagene CIS-FACTORIAL HepG2 Assay for human Nuclear Factor Erythroid 2 Related Factor 2 (NFR2) response to Antioxidant Response Elements (ARE) (AID 2282992); settings: HepG2 Attagene ARE/NRF2 reporter, transcription factor activity; actives raise or lower the signal
Summary of the method: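 HepG2 cells transiently transfected with multiplexed cis-regulated reporter transcription units measure endogenous transcription factor activity. Reporter mRNA at 24 h is quantified by RT-PCR, fluorescent labelling and capillary electrophoresis, with bidirectional fitting relative to DMSO.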

[11] = ATG_Oct_MLP_CIS: Attagene CIS-FACTORIAL HepG2 Assay for human Octamer-Binding Transcription Factor (Oct) (AID 2282993); settings: HepG2 Attagene cis-factorial Oct reporter, mRNA; actives raise or lower the signal
Summary of the method: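 Cells of the HepG2 line express promoter-controlled reporter sequences whose mRNA levels, after 24 h treatment, are measured by RT-PCR and capillary electrophoresis. Increases and decreases are scored relative to DMSO.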

[12] = target: Cellular tumor antigen p53 (Homo sapiens) (UniProt P04637); assay: ATG_p53_CIS: Attagene CIS-FACTORIAL HepG2 Assay for human p53 Transcription Factor (AID 2282994); settings: HepG2 p53 cis-element reporter, Attagene mRNA; actives raise or lower the signal
Summary of the method: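 HepG2 cells transiently transfected with multiplexed cis-regulated reporter transcription units read endogenous TF activity. After 24 h compound exposure, reporter mRNA was quantified by RT-PCR, fluorescent labelling, HpaI digestion and capillary electrophoresis; bidirectional fits versus DMSO baseline.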

[13] = target: Hepatocyte nuclear factor 4-alpha (Homo sapiens) (UniProt P41235); assay: ATG_HNF4a_TRANS: Attagene TRANS-FACTORIAL HepG2 Assay for human Hepatocyte Nuclear Factor 4 alpha (HNF4a) (AID 2282982; active = hit-call score of the fitted dose curve at least 0.9, where 1 is the maximum); settings: HepG2 HNF4a transactivation reporter, mRNA readout
Summary of the method: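 HepG2 cells transiently transfected with HNF4a-Gal4 chimera and GAL4-UAS reporter units, dosed for 24 h. Reporter mRNA measured by RT-PCR, fluorescent primer extension and capillary electrophoresis; gain-of-signal fitted relative to DMSO.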

[14] = ATG_M_06_TRANS: Attagene TRANS-FACTORIAL HepG2 Assay for M06 Transcription Factor (Internal Marker) (AID 2282983; active = hit-call score of the fitted dose curve at least 0.9, where 1 is the maximum;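 also: reporter transcript level by RT-PCR then capillary electrophoresis fluorescence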); settings: HepG2 Attagene TRANS M06 internal marker reporter
Summary of the method: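 HepG2 cells transiently transfected with GAL4-UAS multiple reporter units, dosed 24 h. Reporter RNA reverse-transcribed, PCR-amplified, 6-FAM-labeled, HpaI-digested and quantified by capillary electrophoresis; this internal-marker signal fitted upward relative to DMSO.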

[15] = target: Nuclear receptor subfamily 4 group A member 2 (Homo sapiens) (UniProt P43354); assay: ATG_NURR1_TRANS: Attagene TRANS-FACTORIAL HepG2 Assay for human Nuclear Receptor Related Protein 1 (NURR1) (AID 2282985; active = hit-call score of the fitted dose curve at least 0.9, where 1 is the maximum); settings: HepG2 Attagene TRANS reporter, mRNA readout
Summary of the method: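 HepG2 cells transiently transfected with NURR1-Gal4 chimera and GAL4-UAS reporter units; after 24 hr compound exposure, reporter mRNA quantified by RT-PCR and capillary electrophoresis; gain of signal fitted against DMSO.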

[16] = target: Myc proto-oncogene protein (Homo sapiens) (UniProt P01106); assay: ATG_Myc_CIS: Attagene CIS-FACTORIAL HepG2 Assay for human Myelocytomatosis (Myc) Proto-Oncogene Transcription Factor (AID 2282990); settings: HepG2, Attagene cis-reporter transcription factor activity; actives raise or lower the signal
Summary of the method: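 Read-out: fluorescent reporter mRNA fragments resolved by capillary electrophoresis after RT-PCR. Human HepG2 liver cells carried transfected cis-element reporter units and were dosed for 24 h. Gain or loss of signal fitted relative to DMSO baseline.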

[17] = BSK_3C_TissueFactor: BioMAP Diversity Plus: 3C Assay for Tissue Factor Biomarker Activity (AID 2282997); settings: BioMAP 3C HUVEC, tissue factor biomarker readout; actives raise or lower the signal
Summary of the method: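 HUVEC were treated 24 h, then surface tissue factor measured by ELISA and fitted bidirectionally against DMSO. Parallel SRB total-protein staining assessed overt cytotoxicity at the same time point.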

[18] = BSK_3C_uPAR: BioMAP Diversity Plus: 3C Assay for Urokinase-type plasminogen activator receptor (uPAR) Biomarker Activity (AID 2282998); settings: BioMAP 3C HUVEC, uPAR biomarker ELISA; actives raise or lower the signal
Summary of the method: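 Endothelial primary cells of human umbilical vein origin received test chemical; 24 h later uPAR was assayed by ELISA. Fitting was bidirectional, DMSO as negative control.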

[19] = BSK_3C_VCAM1: BioMAP Diversity Plus: 3C Assay for Vascular cell adhesion molecule 1 (VCAM1) Biomarker Activity (AID 2282999); settings: BioMAP 3C HUVEC, VCAM1 ELISA, cytokine-stimulated; actives raise or lower the signal
Summary of the method: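 Human umbilical vein endothelial cells (3C system), biomarker read by ELISA 24 h after dosing; bidirectional fit against DMSO baseline. Cytotoxicity tracked by SRB total-protein staining in parallel cultures at biomarker time.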

[20] = target: Glucocorticoid receptor (Homo sapiens) (UniProt P04150); assay: ATG_GR_TRANS: Attagene TRANS-FACTORIAL HepG2 Assay for human Glucocorticoid Receptor (GR) (AID 2282978; active = hit-call score of the fitted dose curve at least 0.9, where 1 is the maximum;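 also: activators score as hits since higher reporter transcript over DMSO is fitted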); settings: HepG2 Attagene TRANS GR reporter, mRNA transcription
Summary of the method: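 Measurement of GAL4-UAS-driven reporter mRNA in human HepG2 liver cells 24 h post-dosing, using RT-PCR with fluorescent labelling and capillary electrophoresis; the transfected constructs report exogenous NR-GAL4 chimera activity, fitted upward against DMSO.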

Measured: AC50

Chain of Glucocorticoid receptor (Homo sapiens) (P04150 whole entry, looked up, the tested form may be a part): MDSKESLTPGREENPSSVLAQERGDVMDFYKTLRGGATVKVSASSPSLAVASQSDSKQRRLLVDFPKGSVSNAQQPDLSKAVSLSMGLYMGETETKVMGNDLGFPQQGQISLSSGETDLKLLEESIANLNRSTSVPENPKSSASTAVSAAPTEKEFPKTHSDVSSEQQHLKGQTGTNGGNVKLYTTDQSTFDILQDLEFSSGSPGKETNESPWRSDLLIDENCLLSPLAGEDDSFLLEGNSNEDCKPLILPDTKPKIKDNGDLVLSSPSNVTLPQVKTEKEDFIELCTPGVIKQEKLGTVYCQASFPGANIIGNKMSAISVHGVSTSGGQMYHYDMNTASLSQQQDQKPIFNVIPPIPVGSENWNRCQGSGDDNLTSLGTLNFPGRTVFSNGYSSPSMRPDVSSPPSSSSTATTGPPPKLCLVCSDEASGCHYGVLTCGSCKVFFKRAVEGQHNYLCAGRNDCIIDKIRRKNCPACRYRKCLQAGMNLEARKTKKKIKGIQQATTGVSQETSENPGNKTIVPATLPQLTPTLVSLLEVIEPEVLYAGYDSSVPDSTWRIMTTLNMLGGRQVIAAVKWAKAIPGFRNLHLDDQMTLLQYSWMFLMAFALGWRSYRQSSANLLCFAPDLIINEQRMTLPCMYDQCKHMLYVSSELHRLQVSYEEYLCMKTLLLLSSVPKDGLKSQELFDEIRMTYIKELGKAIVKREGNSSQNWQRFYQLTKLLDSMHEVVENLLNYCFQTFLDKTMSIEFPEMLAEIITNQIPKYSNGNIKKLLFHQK
Chain of Estrogen-related receptor gamma (Homo sapiens) (P62508 whole entry, looked up, the tested form may be a part): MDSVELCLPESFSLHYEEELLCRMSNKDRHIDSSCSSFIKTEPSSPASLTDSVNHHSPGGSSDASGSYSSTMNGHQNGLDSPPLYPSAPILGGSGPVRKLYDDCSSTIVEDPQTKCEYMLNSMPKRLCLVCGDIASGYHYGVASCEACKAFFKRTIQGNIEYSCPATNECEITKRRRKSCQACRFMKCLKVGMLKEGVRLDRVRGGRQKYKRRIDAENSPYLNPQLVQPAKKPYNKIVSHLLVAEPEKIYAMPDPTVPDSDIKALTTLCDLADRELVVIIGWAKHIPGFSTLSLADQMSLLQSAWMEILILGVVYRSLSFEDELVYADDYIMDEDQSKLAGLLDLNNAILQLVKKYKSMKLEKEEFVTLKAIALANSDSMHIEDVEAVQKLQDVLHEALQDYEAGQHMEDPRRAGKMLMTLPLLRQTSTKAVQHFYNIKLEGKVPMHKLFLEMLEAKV
Chain of Nuclear receptor subfamily 4 group A member 2 (Homo sapiens) (P43354 whole entry, looked up, the tested form may be a part): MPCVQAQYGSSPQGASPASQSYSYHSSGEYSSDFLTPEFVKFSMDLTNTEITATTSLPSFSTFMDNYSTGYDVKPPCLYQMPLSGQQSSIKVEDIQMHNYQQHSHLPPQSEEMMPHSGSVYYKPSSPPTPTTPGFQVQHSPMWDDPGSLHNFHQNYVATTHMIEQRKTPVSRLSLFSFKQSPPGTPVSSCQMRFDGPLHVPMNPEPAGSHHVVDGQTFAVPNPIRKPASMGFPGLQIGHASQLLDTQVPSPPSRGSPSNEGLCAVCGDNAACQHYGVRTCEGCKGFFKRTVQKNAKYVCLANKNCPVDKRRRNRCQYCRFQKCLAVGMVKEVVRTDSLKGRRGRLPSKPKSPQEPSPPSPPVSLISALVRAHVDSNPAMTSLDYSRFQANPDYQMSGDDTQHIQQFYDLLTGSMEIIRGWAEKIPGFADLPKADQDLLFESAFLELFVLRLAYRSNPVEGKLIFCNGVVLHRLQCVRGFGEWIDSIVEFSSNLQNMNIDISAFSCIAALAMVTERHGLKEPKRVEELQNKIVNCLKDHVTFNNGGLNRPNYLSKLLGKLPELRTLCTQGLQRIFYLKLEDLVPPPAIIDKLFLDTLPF
Chain of Oxysterols receptor LXR-beta (Homo sapiens) (P55055 whole entry, looked up, the tested form may be a part): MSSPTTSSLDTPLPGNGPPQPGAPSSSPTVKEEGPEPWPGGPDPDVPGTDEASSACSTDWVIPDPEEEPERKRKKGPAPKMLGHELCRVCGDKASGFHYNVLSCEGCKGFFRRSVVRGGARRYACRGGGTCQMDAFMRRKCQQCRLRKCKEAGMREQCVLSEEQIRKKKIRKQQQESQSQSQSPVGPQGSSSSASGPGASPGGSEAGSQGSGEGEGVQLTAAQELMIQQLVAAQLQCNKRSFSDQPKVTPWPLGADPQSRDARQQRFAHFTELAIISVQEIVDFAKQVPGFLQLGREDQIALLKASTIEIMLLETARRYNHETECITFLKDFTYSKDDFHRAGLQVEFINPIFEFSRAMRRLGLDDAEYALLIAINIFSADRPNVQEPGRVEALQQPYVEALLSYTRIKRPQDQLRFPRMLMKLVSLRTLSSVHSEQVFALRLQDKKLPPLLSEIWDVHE
Chain of Myc proto-oncogene protein (Homo sapiens) (P01106 whole entry, looked up, the tested form may be a part): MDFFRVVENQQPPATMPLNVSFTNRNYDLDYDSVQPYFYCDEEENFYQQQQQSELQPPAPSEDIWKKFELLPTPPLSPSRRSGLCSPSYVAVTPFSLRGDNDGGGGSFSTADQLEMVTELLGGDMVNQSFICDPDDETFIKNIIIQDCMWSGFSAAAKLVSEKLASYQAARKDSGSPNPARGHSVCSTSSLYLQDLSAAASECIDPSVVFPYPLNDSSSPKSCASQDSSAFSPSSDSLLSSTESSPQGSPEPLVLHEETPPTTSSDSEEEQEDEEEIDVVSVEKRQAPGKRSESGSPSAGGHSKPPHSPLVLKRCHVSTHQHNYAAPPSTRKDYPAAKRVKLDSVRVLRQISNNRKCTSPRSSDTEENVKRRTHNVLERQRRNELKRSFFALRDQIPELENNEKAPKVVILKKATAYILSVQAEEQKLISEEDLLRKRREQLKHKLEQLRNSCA
Chain of Nuclear respiratory factor 1 (Homo sapiens) (Q16656 whole entry, looked up): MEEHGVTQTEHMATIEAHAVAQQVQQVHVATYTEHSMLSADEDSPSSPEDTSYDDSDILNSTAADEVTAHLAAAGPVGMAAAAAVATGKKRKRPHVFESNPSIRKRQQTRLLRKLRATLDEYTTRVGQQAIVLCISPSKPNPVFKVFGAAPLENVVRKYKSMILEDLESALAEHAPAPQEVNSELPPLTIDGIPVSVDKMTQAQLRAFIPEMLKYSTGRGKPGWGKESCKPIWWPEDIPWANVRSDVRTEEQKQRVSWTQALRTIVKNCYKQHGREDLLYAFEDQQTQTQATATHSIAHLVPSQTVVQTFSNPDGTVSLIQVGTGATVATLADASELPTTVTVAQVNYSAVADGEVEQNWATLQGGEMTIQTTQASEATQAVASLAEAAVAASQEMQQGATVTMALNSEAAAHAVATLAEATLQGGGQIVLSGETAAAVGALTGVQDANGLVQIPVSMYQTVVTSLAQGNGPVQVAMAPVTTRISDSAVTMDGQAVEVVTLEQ
Chain of Transcriptional activator Myb (Homo sapiens) (P10242 whole entry, looked up): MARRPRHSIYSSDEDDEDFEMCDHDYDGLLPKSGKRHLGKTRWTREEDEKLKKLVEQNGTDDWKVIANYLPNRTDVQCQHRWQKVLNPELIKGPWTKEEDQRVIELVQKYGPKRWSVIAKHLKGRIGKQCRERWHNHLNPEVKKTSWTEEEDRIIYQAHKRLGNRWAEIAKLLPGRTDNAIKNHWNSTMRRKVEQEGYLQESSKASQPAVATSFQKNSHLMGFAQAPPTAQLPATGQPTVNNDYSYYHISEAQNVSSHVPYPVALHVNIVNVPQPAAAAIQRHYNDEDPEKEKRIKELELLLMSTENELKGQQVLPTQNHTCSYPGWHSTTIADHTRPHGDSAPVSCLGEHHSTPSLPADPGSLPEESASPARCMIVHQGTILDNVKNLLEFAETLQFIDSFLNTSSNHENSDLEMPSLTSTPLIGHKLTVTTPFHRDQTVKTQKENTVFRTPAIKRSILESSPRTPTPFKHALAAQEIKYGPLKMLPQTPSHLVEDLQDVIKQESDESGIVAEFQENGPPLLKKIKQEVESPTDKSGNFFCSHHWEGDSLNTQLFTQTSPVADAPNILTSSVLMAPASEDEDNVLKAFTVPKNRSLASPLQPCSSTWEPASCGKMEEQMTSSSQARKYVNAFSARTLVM
Chain of Hepatocyte nuclear factor 4-alpha (Homo sapiens) (P41235 whole entry, looked up, the tested form may be a part): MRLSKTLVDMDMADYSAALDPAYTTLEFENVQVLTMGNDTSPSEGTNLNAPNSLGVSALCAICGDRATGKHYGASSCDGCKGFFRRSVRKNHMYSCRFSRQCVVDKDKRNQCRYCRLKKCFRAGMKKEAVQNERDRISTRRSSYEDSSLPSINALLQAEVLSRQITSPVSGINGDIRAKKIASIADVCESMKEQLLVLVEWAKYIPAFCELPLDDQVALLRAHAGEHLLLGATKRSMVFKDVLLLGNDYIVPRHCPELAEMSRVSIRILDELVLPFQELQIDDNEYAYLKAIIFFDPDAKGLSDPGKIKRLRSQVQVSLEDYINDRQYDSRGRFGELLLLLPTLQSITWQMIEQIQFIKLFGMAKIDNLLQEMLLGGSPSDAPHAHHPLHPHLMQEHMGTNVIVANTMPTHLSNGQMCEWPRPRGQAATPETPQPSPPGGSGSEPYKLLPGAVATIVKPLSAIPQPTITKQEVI
Chain of Cellular tumor antigen p53 (Homo sapiens) (P04637 whole entry, looked up): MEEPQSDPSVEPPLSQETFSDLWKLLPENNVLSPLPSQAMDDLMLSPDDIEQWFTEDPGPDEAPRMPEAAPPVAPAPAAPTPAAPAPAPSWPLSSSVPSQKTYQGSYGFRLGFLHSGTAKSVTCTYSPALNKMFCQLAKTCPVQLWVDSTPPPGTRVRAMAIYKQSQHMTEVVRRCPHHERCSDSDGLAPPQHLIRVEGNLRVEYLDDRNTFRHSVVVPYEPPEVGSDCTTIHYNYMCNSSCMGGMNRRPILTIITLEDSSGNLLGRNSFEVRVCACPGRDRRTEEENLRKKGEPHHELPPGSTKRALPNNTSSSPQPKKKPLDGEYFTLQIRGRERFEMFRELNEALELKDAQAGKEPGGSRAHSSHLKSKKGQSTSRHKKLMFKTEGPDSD

CCCCOc1ccc(N)cc1
not listed: [13] | [14] | [15] | [16] | [17] | [18] | [19] | [20]
inactive: all other assays above

FC(F)(F)C(F)(F)CNCC(F)(F)C(F)(F)F
not listed: [20]
inactive: all other assays above

CCCCCCOC(=O)c1ccccc1O
active: [17] 48 µM and 38.5 µM | [18] 24.5 µM and 41.1 µM | [19] 38.1 µM and 37.2 µM
not listed: [4] | [5]
inactive: all other assays above

C=CC(F)(F)C(F)(F)C(F)(F)C(F)(F)C(F)(F)C(F)(F)C(F)(F)C(F)(F)F
not listed: [8] | [11] | [16]
inactive: all other assays above

FC(F)(F)C(F)(F)C(F)(F)CI
not listed: [5] | [8] | [14] | [15] | [20]
inactive: all other assays above

CCCCCCCCCCCCCCCC[N+](C)(C)Cc1ccccc1
active: [1] 45.2 µM | [13] 24.8 µM | [16] 25.1 µM | [17] 20 µM | [18] 20 µM | [19] 8.49 µM
not listed: [5] | [14]
inactive: all other assays above

O=C(O)C(F)(F)C(F)(F)C(F)(F)C(F)(F)F
not listed: [11] | [13] | [15]
inactive: all other assays above
